MARV entry inh – inhibitors of Marburg virus binding or cell entry; Marburg virus pseudotyped entry inhibition, cell reporter; Potency, µM (series often up to 37.8 µM), most hits filed as inhibitors; 1.8% of 300,000 active; AID 540276; calls by dose curve; tested in HEK293 cells
CHX counter – counter-screen for Shiga toxin inhibitors: cycloheximide protein synthesis inhibition; cell reporter, cycloheximide protein synthesis inhibition counterscreen; max response, %; 12% of 300,000 active; AID 2314; in the data active means max response mostly above about 13%, no sharp cut-off; inactive means mostly below about 14%; further: read at 38.3 µM for the half of the compounds with a filed dose
HCV inhibitor – inhibitors of hepatitis C virus infection; Huh7.5.1 HCVcc-Cre infection, luciferase reporter, 44 h; Potency, µM (highest dose often 41.8 µM), actives largely listed as inhibitors; AID 651820; 3.4% of 340,000 active; active means well fitted inhibition curve with a large enough effect; inconclusive means small, poorly fitted or top-dose-only effect, or another doubt; inactive means no such curve, though single readings can be large or run the other way
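Luciferase read-out (15 sec integration) after a 15 min room-temperature substrate step quantifies HCVcc-Cre infection. Cells, 1,000 per well, had compound added 4 h post-plating, then virus at ~0.5 moi, and were cultured 44 h.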
Shiga inhibitor – Shiga toxin inhibition. Vero cells, Shiga toxin protein synthesis inhibition reporter. AID 2315. 9.2% of 290,000 active. inhibition, % at 38.7 µM; in the data active means inhibition mostly above about 28%, no sharp cut-off; inactive means mostly below about 43%
FMDV antiviral – foot and mouth disease virus antiviral activity. AID 1159524. FMDV antiviral cell-based qHTS. 1.2% of 410,000 active. Potency, µM (highest dose often 57.9 µM), hits mostly inhibitors; calls by dose curve; tested in HEK293T cells; further: read-out not given here; nearly all actives have a fitted effect of over 45% in size
Lassa entry inh – inhibitors of Lassa virus binding or cell entry; Lassa virus pseudotype entry inhibition, cell reporter; Potency, µM (top dose mostly 37.9 µM), most hits filed as inhibitors; 1.2% of 300,000 active; AID 540256; calls by dose curve; tested in HEK293 cells; further: nearly all actives have a fitted effect of over 50% in size
Of the large screens only hits and unclear results are named; the others gave an inactive call. Shown are actives, neighbours in structure and some others; about 13% of the full set was active somewhere.

O=[N+]([O-])c1cc(S(=O)(=O)c2ccc(O)c([N+](=O)[O-])c2)ccc1O	MARV entry inh inconclusive
CCOC(=O)N1CCN(c2ccc(C(=O)c3ccccc3)cc2F)CC1	CHX counter 29, HCV inhibitor inconclusive, Shiga inhibitor 77, Lassa entry inh inconclusive
O=C(CSCc1nc2ccccc2[nH]1)N1CCN(c2cccc(Cl)c2)CC1	MARV entry inh inconclusive, FMDV antiviral 35.5µM
Cn1c(-c2cc(Cl)ccc2O)nc2c1c(=O)[nH]c(=O)n2Cc1ccccc1	MARV entry inh 2µM, HCV inhibitor inconclusive, FMDV antiviral inconclusive, Lassa entry inh inconclusive
CCc1nc(SCc2ccccc2C#N)n[nH]1	none
CC(C)Cn1c(=O)c(C(=O)N/N=C/c2cccc(F)c2)c(O)c2ccccc21	MARV entry inh inconclusive, HCV inhibitor 20µM
Cc1c2c(nc3nc4ccccc4n13)CCCC2=O	none (no result: HCV inhibitor, FMDV antiviral, Lassa entry inh)
COc1ccc2c(c1)CC/C(=C\c1ccc(OC)c(Cn3cccn3)c1)C2=O	MARV entry inh inconclusive, HCV inhibitor inconclusive, FMDV antiviral inconclusive
C[C@H](NC(=O)c1[nH]cnc1C(=O)Nc1ccc(CNC(=O)OC(C)(C)C)cc1)C(=O)OCc1ccccc1	HCV inhibitor inconclusive, FMDV antiviral 18µM (no result: MARV entry inh, Lassa entry inh)
COc1ccc([C@]23Cc4c(ccc5ccccc45)C(O2)C2=C(CC4(CCCCC4)OC2=O)O3)cc1	none (no result: MARV entry inh, HCV inhibitor, FMDV antiviral, Lassa entry inh)
O=C(Cn1c(=O)c2c(ncn2C2CCCC2)n(Cc2ccccc2)c1=O)N1CCc2ccccc21	Lassa entry inh inconclusive
c1nnc(-c2ccc3c(c2)OCO3)o1	HCV inhibitor inconclusive
CCOc1ccc(Cn2c(-c3ccc(OCC)c(OC)c3)nc3ccccc32)cc1OC	MARV entry inh inconclusive (no result: CHX counter, HCV inhibitor, Shiga inhibitor)
CCC(=O)Nc1ccc(NC(=S)NC(=O)/C=C/c2ccco2)cc1	MARV entry inh inconclusive (no result: Shiga inhibitor)
COc1ccc(NC(=O)c2ccc(Br)o2)cc1	CHX counter 36, Shiga inhibitor 96, Lassa entry inh inconclusive
COc1cc(OC)c(N(C)S(=O)(=O)c2cccc(C(=O)NCc3cccs3)c2)cc1Cl	none (no result: MARV entry inh, CHX counter, HCV inhibitor, Shiga inhibitor, Lassa entry inh)
CC(=O)c1cccc(Nc2ccc(-c3ccccc3F)nn2)c1	MARV entry inh inconclusive, CHX counter 38, HCV inhibitor inconclusive, Shiga inhibitor 94
S=C(Nc1ccc(Cl)cc1Cl)NC1CCCCC1	HCV inhibitor inconclusive, Lassa entry inh inconclusive
CCN(CC(=O)Nc1c(C(=O)OC)[nH]c2ccc(C)cc12)c1ccc2c(c1)OCO2	HCV inhibitor 8.9µM
COc1ccc(NC(=O)C2Cc3c(-c4ccncc4)ccnc3O2)cc1OC (stereo not given)	none (no result: MARV entry inh, CHX counter, HCV inhibitor, Shiga inhibitor, Lassa entry inh)
Cc1cc(NC(=O)CCl)nn1C	MARV entry inh 7.94µM, HCV inhibitor inconclusive, FMDV antiviral 35.5µM, Lassa entry inh inconclusive
O=C1CNC(=S)N1c1nc(-c2ccccc2)cs1	MARV entry inh inconclusive, CHX counter 23, Shiga inhibitor 39
O=C(Nc1ccc(S(=O)(=O)N2CCOCC2)cc1)c1ccc(CN2CCc3ccccc3C2)cc1	MARV entry inh 2.51µM, HCV inhibitor inconclusive, FMDV antiviral inconclusive, Lassa entry inh 10µM
O=C(NN=Cc1cccc(O)c1O)c1ccccc1	none (no result: MARV entry inh, CHX counter, HCV inhibitor, Shiga inhibitor, Lassa entry inh)
CC(=O)c1ccc(NC(=O)/C(=C\c2ccccc2)NC(=O)c2ccco2)cc1	none
Cc1ccc2c(CC(=O)N3CCc4ccccc43)coc2c1	MARV entry inh inconclusive, CHX counter 23.3, Shiga inhibitor 100.5
O=C(COc1ccc(Cl)cc1)N(Cc1ccco1)C1CCS(=O)(=O)C1 (stereo not given)	none
COc1ccccc1OCC(=O)Nc1nc(-c2ccc(S(=O)(=O)N3CCOCC3)cc2)cs1	MARV entry inh inconclusive, HCV inhibitor 16µM, FMDV antiviral inconclusive, Lassa entry inh inconclusive (no result: CHX counter, Shiga inhibitor)
O=C(CCc1nnc(-c2ccsc2)o1)N1CCc2c(Cl)cccc2C1	CHX counter 30, Shiga inhibitor 104 (no result: MARV entry inh, Lassa entry inh)
O=S(=O)(NCC(c1cccnc1)N1CCOCC1)c1ccccc1 (stereo not given)	none (no result: MARV entry inh, Lassa entry inh)
Cc1[nH]c2ccccc2c1C(=O)COC(=O)c1nccnc1N	none (no result: MARV entry inh, CHX counter, Shiga inhibitor, Lassa entry inh)
Cn1c(=O)[nH]c(=O)c2c1nc(Br)n2CCOc1ccccc1	FMDV antiviral 18µM
COc1ccc(NC(=O)C2Cc3c(-c4cccc(C(N)=O)c4)ccnc3O2)cc1OC (stereo not given)	none (no result: MARV entry inh, CHX counter, HCV inhibitor, Shiga inhibitor, Lassa entry inh)
O=C(O)c1ccc(N/N=C/c2ccnc3ccccc23)cc1	CHX counter 41, Shiga inhibitor 91 (no result: MARV entry inh, Lassa entry inh)
CCCCC(=O)Nc1ccc(F)c(Cl)c1	CHX counter 16.1, HCV inhibitor inconclusive
CCOC(=O)C1(Cc2ccc(OC)cc2)CCN(C(=O)c2csc(C)n2)CC1	Lassa entry inh inconclusive
O=C(Nc1ccc2c(c1)Cc1ccccc1-2)c1ccc(Br)o1	CHX counter 34, HCV inhibitor inconclusive, Shiga inhibitor 35, Lassa entry inh inconclusive
O=c1c2cnn(-c3ccc(F)cc3)c2ncn1Cc1ccc(F)cc1	Lassa entry inh inconclusive
COc1ccc(CN2C(=O)c3oc4ccc(F)cc4c(=O)c3C2c2ccc(O)cc2)cc1 (stereo not given)	none (no result: CHX counter, HCV inhibitor, Shiga inhibitor)
COC(=O)c1ccc(CSc2nnc(NC(=O)C3CCCO3)s2)cc1 (stereo not given)	Lassa entry inh inconclusive
COc1ccccc1Nc1ncnc2c1nc1n2CCCC1	none (no result: MARV entry inh, CHX counter, HCV inhibitor, Shiga inhibitor)
CCOc1ccc(NC(=O)CCC(=O)c2ccc(F)cc2)cc1	none (no result: MARV entry inh, Lassa entry inh)
O=C(CSCc1nc2ccccc2[nH]1)N1CCN(c2ccc(F)cc2)CC1	MARV entry inh inconclusive, HCV inhibitor 12.6µM, FMDV antiviral 35.5µM
COc1cccc(-c2cc(C(=O)Nc3cc(C)on3)no2)c1	MARV entry inh inconclusive
COc1cccc(CNc2nc3cc(-c4cnn(Cc5ccccc5)c4)sc3c(=O)n2C)c1	FMDV antiviral 14.1µM (no result: MARV entry inh, CHX counter, HCV inhibitor, Shiga inhibitor, Lassa entry inh)
COc1ccc(C(=O)N2c3ccccc3C(=O)OC2c2ccc3c(c2)OCO3)cc1 (stereo not given)	CHX counter 20, Lassa entry inh inconclusive
Cc1ccc(OCCOCCn2cnc3ccccc3c2=O)cc1C	none (no result: MARV entry inh, HCV inhibitor, FMDV antiviral, Lassa entry inh)
NC(=O)c1ccccc1OCC(=O)N1CCC(Cc2ccccc2)CC1	HCV inhibitor 8.9µM, FMDV antiviral 32µM (no result: MARV entry inh, CHX counter, Shiga inhibitor, Lassa entry inh)
COc1ccc2nc(NC(=O)c3nc(S(=O)(=O)Cc4ccc(C)cc4)ncc3Cl)sc2c1	MARV entry inh inconclusive, Lassa entry inh inconclusive (no result: CHX counter, HCV inhibitor, Shiga inhibitor)
COCCN1CCC(CNCc2cn[nH]c2-c2ccc(C)c(C)c2)C1 (stereo not given)	HCV inhibitor inconclusive (no result: MARV entry inh, Lassa entry inh)
S=C(Nc1ccc(Cl)c(Cl)c1)NC1CCN(Cc2ccccc2)CC1	MARV entry inh inconclusive, HCV inhibitor 14.1µM, FMDV antiviral 14.1µM, Lassa entry inh inconclusive
CN=C1SC(CC(=O)Nc2ccccc2F)C(=O)N1C (stereo not given)	none (no result: MARV entry inh, Lassa entry inh)
O=C1c2ccc3c4c(ccc(c24)C(=O)N1NC(=O)C(F)(F)F)CC3	none (no result: FMDV antiviral)
O=c1[nH]c(=O)n(-c2ccc(F)cc2)c2c1C(C(F)(F)F)(C(F)(F)F)N=C(c1ccc(F)cc1)N2	MARV entry inh inconclusive, HCV inhibitor 13µM, FMDV antiviral 10µM, Lassa entry inh inconclusive
CCOC(=O)C1(Cc2ccc(OC)cc2)CCN(C(=O)CCn2cccn2)CC1	CHX counter 30.2
Cc1cc(C)c(S(=O)(=O)N/N=C/c2ccc3c(c2)OCO3)c(C)c1	CHX counter 14

Bioassay records as filed in PubChem BioAssay.
